Several values for one entry are separate records, joined by “and”; a condition that tells them apart may be missing. Identical values can stand only once. Inconclusive results are not listed. Activity calls are given as the source filed them. Unless noted, calls come from the whole dose curve; as a rule, active = well fitted curve in the direction sought with a large enough effect; inconclusive = small, poorly fitted or top-dose-only effect, or another doubt; inactive = no such curve, though single readings can be large; an effect the other way counts as inactive or inconclusive.
What was measured:
[1] = Cell Viability - LYMP2-022 (AID 987);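 note: 0% = DMSO alone and full effect = tetraoctylammonium bromide at 92 µM; nearly all actives have a fitted effect of over 55% in size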
Procedure, shortened: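 Cytotoxicity read as decreased cellular ATP (CellTiter-Glo luminescence, 30 min room temperature) after 24 hours compound exposure of 2500 lymphoblastoid LYMP2-022 cells/well at 37 C. Concentration-response data fitted with standard Hill equation for AC50.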

[2] = Cell Viability - LYMP2-024 (AID 988);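 note: plate controls were DMSO only for no effect and 92 µM tetraoctylammonium bromide for full effect; nearly all actives have a fitted effect of over 60% in size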
Procedure, shortened: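 Cytotoxicity was taken as a decrease in ATP (CellTiter-Glo luminescence) after 24 hr compound exposure at 37 C of LYMP2-024 lymphoblastoid cells, 2500 cells/well. Concentration-response data were fitted to the Hill equation to give AC50.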

[3] = Cell Viability - LYMP2-026 (AID 989); note: % is set by controls: 0 for no effect and ±100 for the full control effect; nearly all actives have a fitted effect of over 50% in size
Procedure, shortened: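 Cytotoxicity read as ATP-dependent luminescence (CellTiter-Glo, 30 min room temperature) after 24 h compound treatment at 37 C. LYMP2-026 lymphoblastoid line seeded at 2500 cells/well; AC50 derived by standard Hill equation.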

[4] = Cell Viability - LYMP1-002 - Assay at 24 hr (AID 993); note: % is set by controls: 0 for no effect and ±100 for the full control effect
Procedure, shortened: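 qHTS cytotoxicity at 24 h: CellTiter-Glo ATP luminescence in lymphoblastoid line LYMP1-002 incubated with compound at 37 °C. Concentration-response modeled with the Hill equation for AC50; tetraoctylammonium bromide served as positive control.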

[5] = Cell Viability - LYMP1-002 - Assay at 40 hr (AID 994);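 note: 0% = DMSO only and full inhibition = 92 µM tetraoctylammonium bromide; nearly all actives have a fitted effect of over 60% in size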
Procedure, shortened: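 Cytotoxicity was read as loss of cellular ATP (CellTiter-Glo luminescence) after 40 hr compound exposure at 37 C of 2500 LYMP1-002 lymphoblastoid cells per well. Concentration-response data were fitted with the standard Hill equation to give AC50.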

[6] = Validation of Assay for Modulators of Lamin A Splicing (AID 1459; active = well fitted curve in the direction sought with a large enough effect in the signal ratio; the % refers to the signal ratio;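 note: cells exposed to compound for two days before reading; 0% is about no effect; ratio rise marks activators and ratio drop marks inhibitors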)
Procedure, shortened: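 Splicing correction is reported by an EGFP-containing lamin A minigene in stably transfected S3 HeLa cells, while DsRed2 controls for viability and nonspecific signal. Cells are exposed to compounds for 48 hrs before the GFP over RFP ratio is taken.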

[7] = qHTS Assay for Lipid Storage Modulators (AID 1519; calls by dose curve; for activity change, negative = inhibition: % is set by controls: 0 for no effect and ±100 for the full control effect); details: Drosophila S3 cells, BODIPY lipid droplet/cell ratio, laser cytometry, cells loaded with oleic acid
Procedure, shortened: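 Cells seeded at 5,000 per well were treated with compounds over a concentration series and loaded with oleic acid (400 uM, as added). Lipid droplet fluorescence (488 nm excitation, 500-530 nm channel) was read by laser-scanning cytometry and normalized to 20 uM Triacsin C.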

[8] = target: DNA repair nuclease/redox regulator APEX1 (Homo sapiens) (UniProt P27695); assay: qHTS Validation Assay for Inhibitors of the Human Apurinic/apyrimidinic Endonuclease 1 (APE1) (AID 1705;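 note: TAMRA fluorescence gain over two minutes as APE1 cuts a quenched THF abasic duplex; % is set by controls: 0 for no effect and ±100 for the full control effect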)
Procedure, shortened: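 Endonuclease activity of human APE1 is followed as dequenching when the enzyme incises a tetrahydrofuran abasic site in a short duplex labelled 5'-TAMRA/3'-BHQ-2 (50 nM final), after 15 min enzyme–compound preincubation at room temperature.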

[9] = Counterscreen for APE1 Inhibitors: Fluorescent Dye Displacement Validation Assay (AID 1707);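 note: plate controls were ThO with dsDNA and no compound for no effect and ThO without dsDNA for full effect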
Procedure, shortened: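 Loss of Thiazole Orange fluorescence marks promiscuous DNA binders. The dye (250 nM) is mixed with 50 nM abasic-site dsDNA in pH7.5 Tris buffer containing MgCl2, then compounds are added and emission is read once.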

[10] = target: Endonuclease 4 (Escherichia coli (strain K12)) (UniProt P0A6C1); assay: Counterscreen for APE1 Inhibitors: qHTS Validation Assay for Inhibitors of Endonuclease IV (AID 1708); note: % is set by controls: 0 for no effect and ±100 for the full control effect
Procedure, shortened: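 Enzyme (2 nM) + compound, 15 min RT; add 50 nM TAMRA/BHQ-2 THF-site dsDNA; kinetic read ex525/em598, 3 reads/60 s; activity = read 3 − read 1. Buffer Tris pH 7.5, 50 mM NaCl, 2 mM MgCl2, DTT, Tween-20.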

[11] = qHTS for differential inhibitors of proliferation of Plasmodium falciparum line 7G8 (AID 1815);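 note: parasite growth measured after three days of incubation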; note: potency is the fitted concentration of half-maximal effect;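 for activity change, negative = inhibition: plate controls were vehicle wells for no effect and reference inhibitor wells for full effect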
[12] = qHTS for differential inhibitors of proliferation of Plasmodium falciparum line 3D7 (AID 1876); note: potency is the fitted concentration of half-maximal effect
[13] = target: Alpha-galactosidase A (Homo sapiens) (UniProt P06280); assay: Counterscreen for Glucocerebrosidase Inhibitors: qHTS Assay for Human alpha-Galactosidase at pH 4.5 (AID 992); note: 0% is about no effect
Procedure, shortened: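 Each compound is preincubated briefly with 2 nM enzyme before substrate addition (80 uM); plates then sit 20 min at ambient temperature, are quenched with 1M NaOH/1M glycine, and read fluorometrically.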

[14] = target: alpha-glucosidase (Oryza sativa, rice) (UniProt Q653V4); assay: Counterscreen for Glucocerebrosidase Inhibitors: qHTS Assay for Rice alpha-Glucosidase at pH 5.0 (AID 997);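 note: 0% = full activity with enzyme and -100% = basal without enzyme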
Procedure, shortened: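 Endpoint fluorogenic assay at pH 5.0: compounds (0.7 nM to 77 uM) titrated against 4 nM rice enzyme and 400 uM 4-MU-alpha-glucoside for 20 min at room temperature; NaOH/glycine stop, read ex 365/em 440 nm, Hill-fitted AC50.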

[15] = qHTS for differential inhibitors of proliferation of Plasmodium falciparum line GB4 (AID 1816); details: Potency: Plasmodium falciparum GB4 proliferation inhibition;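 note: parasite growth measured after 72 h incubation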; note: potency is the fitted concentration of half-maximal effect;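 for activity change, negative = inhibition: 0% = vehicle DMSO and -100% = reference inhibitor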
[16] = qHTS for differential inhibitors of proliferation of Plasmodium falciparum line D10 (AID 1877);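 note: parasites grown with compound for 72 h before DNA staining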; note: potency is the fitted concentration of half-maximal effect;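 for activity change, negative = inhibition: plate controls were vehicle wells for no effect and reference inhibitor wells for full effect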
[17] = qHTS for differential inhibitors of proliferation of Plasmodium falciparum line W2 (AID 1883); details: Potency: Plasmodium falciparum W2 proliferation inhibition;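 note: parasites grown with compound for 72 h before lysis and staining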; note: potency is the fitted concentration of half-maximal effect;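 for activity change, negative = inhibition: 0% = vehicle wells and -100% = control inhibitor wells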
[18] = qHTS for differential inhibitors of proliferation of Plasmodium falciparum line HB3 (AID 1886); details: Potency: Plasmodium falciparum HB3 proliferation inhibition;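 note: parasites grown with compound for 72 h before SYBR Green readout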; note: potency is the fitted concentration of half-maximal effect;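 for activity change, negative = inhibition: plate controls were vehicle for no effect and reference inhibitor for full effect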
[19] = qHTS for differential inhibitors of proliferation of Plasmodium falciparum line Dd2 (AID 1882); details: Potency: Plasmodium falciparum Dd2 proliferation inhibition;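 note: plate controls were DMSO vehicle for no effect and 0.29 µM artemisinin for full effect; nearly all actives have a fitted effect of over 65% in size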
Procedure, shortened: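 SYBR Green DNA fluorescence (ex 485, em 535 nm) after overnight lysis quantifies parasite growth; compound exposure lasted 72 h at 37 C on infected red cells at 2.5% hematocrit, 0.3% parasitemia (final). Artemisinin 0.29 uM and vehicle wells define normalization.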

[20] = qHTS Assay for Modulators of Human Peripheral Myelin Protein 22 (PMP22) Expression/Activity (AID 1967; active = well fitted curve in the direction sought with a large enough effect in the signal ratio; the % refers to the signal ratio;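 note: 0% = untreated cells and 100% end not stated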)
Procedure, shortened: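 Quantitative HTS in a mouse Schwann cell line expressing dual click beetle luciferases: Pmp22 promoter (green) and control EF-alpha promoter (red). After 24h treatment, corrected green/red signal ratio gave %Activity relative to untreated cells.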

[21] = measured here: cell count channel max response
[22] = measured here: lipid channel max response

Sequence of Alpha-galactosidase A (Homo sapiens) (P06280 whole entry, looked up): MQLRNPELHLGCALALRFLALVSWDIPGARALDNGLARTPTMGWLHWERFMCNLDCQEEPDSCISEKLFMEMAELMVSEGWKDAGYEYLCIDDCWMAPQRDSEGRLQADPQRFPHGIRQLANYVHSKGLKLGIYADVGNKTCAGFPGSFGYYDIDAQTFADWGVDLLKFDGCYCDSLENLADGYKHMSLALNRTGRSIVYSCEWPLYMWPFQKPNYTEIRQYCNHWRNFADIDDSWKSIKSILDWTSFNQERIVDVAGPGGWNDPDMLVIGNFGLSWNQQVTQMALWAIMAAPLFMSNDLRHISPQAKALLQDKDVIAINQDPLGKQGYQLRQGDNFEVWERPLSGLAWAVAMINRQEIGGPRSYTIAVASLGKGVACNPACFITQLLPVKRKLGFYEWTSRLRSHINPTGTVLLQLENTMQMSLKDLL
Sequence of DNA repair nuclease/redox regulator APEX1 (Homo sapiens) (P27695 whole entry, looked up): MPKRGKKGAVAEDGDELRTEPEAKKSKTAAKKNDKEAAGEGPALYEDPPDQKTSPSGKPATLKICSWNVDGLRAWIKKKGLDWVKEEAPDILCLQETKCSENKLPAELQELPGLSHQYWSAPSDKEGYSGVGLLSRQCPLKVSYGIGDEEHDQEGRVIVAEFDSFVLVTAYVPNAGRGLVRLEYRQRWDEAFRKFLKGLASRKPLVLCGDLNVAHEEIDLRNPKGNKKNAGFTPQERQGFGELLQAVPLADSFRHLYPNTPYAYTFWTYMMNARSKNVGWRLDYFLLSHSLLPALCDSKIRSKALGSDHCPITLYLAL

CC(C)NCC(O)c1ccc(O)c(O)c1 (stereo not drawn)
18.9% and -2.86% and -5.68%: max response [7, 22]
14.1% and -2.95% and -6.8%: max response [7, 21]
inactive: outcome [1] | outcome [2] | outcome [3] | outcome [4] | Potency [5] | outcome [6] | activity change, negative = inhibition ([7]; at 57.5 µM (top of the series)) 4.99% and 0.312% and 1.86% | Potency [8] | Potency [9] | Potency [10] | Potency [11] | Potency [12]

CCOC(=O)C(C)(C)Oc1ccc(Cl)cc1
inactive: outcome [13] | outcome [14] | outcome [6] | Potency [8] | Potency [9] | Potency [10] | Potency [11] | Potency [15] | Potency [12] | Potency [16] | Potency [17] | Potency [18]

NC(CO)C(=O)NNCc1ccc(O)c(O)c1O (stereo not drawn)
25.8%: max response [7, 21]
inactive: outcome [6] | activity change, negative = inhibition ([7]; at 57.5 µM (top of the series)) 13.3% | Potency [8] | Potency [9] | Potency [10] | Potency [15] | Potency [12] | Potency [16] | Potency [19] | Potency [18]
46.4%: max response [7, 22]

CC1COc2c(N3CCN(C)CC3)c(F)cc3c(=O)c(C(=O)O)cn1c23 (stereo not drawn)
inactive: outcome [6] | activity change, negative = inhibition ([7]; at 57.5 µM (top of the series)) 6.1% and 7.75% | Potency [8] | Potency [9] | Potency [10] | Potency [19] | Potency [20]
active: Potency [17] 14.1 µM
10.5% and 11.1%: max response [7, 21]
20.7% and 20.3%: max response [7, 22]

COc1cc2nc(N(C)CCCNC(=O)C3CCCO3)nc(N)c2cc1OC (stereo not drawn)
20.8%: max response [7, 22]
inactive: activity change, negative = inhibition ([7]; at 57.5 µM (top of the series)) 3.93%
5.38%: max response [7, 21]

Nc1nnc(-c2cccc(Cl)c2Cl)c(N)n1
18.9%: max response [7, 21]
20.6%: max response [7, 22]
inactive: outcome [13] | outcome [14] | outcome [6] | activity change, negative = inhibition ([7]; at 57.5 µM (top of the series)) 1.91% | Potency [8] | Potency [9] | Potency [10] | Potency [11] | Potency [16] | Potency [17] | Potency [18]

O=C(c1ccc(OCCN2CCCCC2)cc1)c1c(-c2ccc(O)cc2)sc2cc(O)ccc12
-4.93% and -10.5%: max response [7, 22]
active: Potency [11] 4.47 µM | Potency [15] 2 µM | Potency [12] 2.82 µM | Potency [16] 3.16 µM | Potency [17] 3.16 µM | Potency [18] 3.16 µM
-4.67% and -13.2%: max response [7, 21]
inactive: outcome [13] | outcome [14] | activity change, negative = inhibition ([7]; at 25.7 µM (top of the series)) -1.98% | activity change, negative = inhibition ([7]; at 57.5 µM (top of the series)) 1.97% | Potency [8]

CN1CCN(CCCN2c3ccccc3Sc3ccc(Cl)cc32)CC1
-2.79% and -1.33%: max response [7, 21]
active: Potency [11] 5.01 µM | Potency [15] 10 µM | Potency [12] 6.31 µM | Potency [16] 12.6 µM | Potency [17] 4.47 µM | Potency [18] 12.6 µM
-5.2% and 2.08%: max response [7, 22]
inactive: outcome [13] | outcome [14] | activity change, negative = inhibition ([7]; at 25.7 µM (top of the series)) -2.25% | activity change, negative = inhibition ([7]; at 57.5 µM (top of the series)) 2.24% | Potency [8] | Potency [9]

CC(C)NCC(O)COc1ccc(CCOCC2CC2)cc1 (stereo not drawn)
inactive: activity change, negative = inhibition ([7]; at 57.5 µM (top of the series)) -2.88% | Potency [8] | Potency [9] | Potency [10] | Potency [12] | Potency [16] | Potency [19] | Potency [18]
active: Potency [11] 10 µM | Potency [17] 7.08 µM
-16.9%: max response [7, 21]
-20.2%: max response [7, 22]
